Each structure is given as a SMILES string. Values without a mark were called inactive. Inconclusive results are not listed. Activity calls are given as the source filed them. Unless noted, calls follow the shape of the dose curve; as a rule, active = well fitted curve in either direction with a large enough effect (not every such curve was filed as active); inconclusive = small, poorly fitted or top-dose-only effect, or another doubt; inactive = flat fitted curve, though single readings scatter.

Assay [1] is described as follows: AP1 Signaling Pathway (AID 357).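 Also: ME-180 reporter cells stimulated with EGF at its EC50 level; % is scaled to controls: 0 for no effect and ±100 for the full control effect.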 To be noted: ME-180 AP-1-bla reporter, EGF-induced, beta-lactamase ratio, 5 h; at 17.2 µM (top of the series) unless noted. The procedure, abridged: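 Titration-series screen for positive or negative modulators of EC50 EGF-induced signaling in ME-180 cells carrying an AP-1-driven beta-lactamase reporter. After 5 hours at 37 degrees Celsius, CCF4 460nm/530nm emission ratio gave %Activity; AC50 values derived.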

Assay [2] can be described thus: NFAT Signaling Pathway (AID 444).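 Also: carbachol stimulus at about its EC50 of 1 µM final; % is scaled to controls: 0 for no effect and ±100 for the full control effect.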 To be noted: Jurkat NFAT-bla M1, carbachol, beta-lactamase ratio, 5 h; at 17.2 µM (top of the series) unless noted. Put shortly: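 Read-out: CCF4 FRET ratio (460 nm/530 nm) after 1 h RT dye loading, used for %activity and AC50 from titration series. Cells: Jurkat NFAT-β-lactamase/M1 line, treated with compound plus 1 uM carbachol for 5 h, 37 °C.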

For assay [3], the target named is Glucocorticoid receptor (Homo sapiens) (UniProt P04150). The assay can be described thus: GR-GFP Redistribution (AID 450;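 active = compounds whose dose series gives a full or clear partial fitted curve of increased nuclear translocation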; also: potency is read from the fitted curve at half-maximal effect).
Assay [4] in a line: Stat Signaling Pathway (AID 446).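 Also: ME-180 cervical cancer cells given 40 pM IL-6 alongside compound; SIE-controlled beta-lactamase reporter measured as 460/530 nm FRET emission ratio; % is scaled to controls: 0 for no effect and ±100 for the full control effect.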 Conditions: ME-180 SIE beta-lactamase reporter, IL-6 stimulated, 5 h; at 17.2 µM (top of the series) unless noted. The procedure, abridged: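 Screening format detects activators and inhibitors alike: ME-180 SIE-bla cells stimulated at 40 pM IL-6 for 5 hrs with compound, then dual-emission beta-lactamase read at 405 nm excitation.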
The nature of assay [5]: qHTS Assay for Identification of Small Molecule Agonists for Hypoxia Response Element Signaling Pathway (AID 914; active = well fitted activation curve with a large enough effect in the signal ratio, with a control signal flat, not every such curve was filed as active; the % refers to the signal ratio; also: potency is read from the fitted curve at half-maximal effect; as to activation: % of control where 0% means no effect). Conditions: ME-180 (cervical carcinoma) HRE-bla reporter, beta-lactamase ratio, CoCl2, 17 h; activation: active compounds read high. The procedure, abridged: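 A beta-lactamase reporter under hypoxia response element control in ME-180 cells served as the system. Compound titrations plus EC50 CoCl2 ran 17 h at 37 degrees Celsius; AC50 values were fitted from %Activity.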

The target in assay [6] is Glucocorticoid receptor (Homo sapiens) (UniProt P04150). The assay can be described thus: GR-EFC Redistribution (AID 451; calls by dose curve; also: potency is read from the fitted curve at half-maximal effect). Conditions: CHO-K1 GR-EFC translocation, beta-gal luminescence, 2 h. Put shortly: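 Translocation of GR-ED fusion to nuclear EA restores b-gal, read by luminescence after 1 h room-temperature detection. Engineered CHO-K1 biosensor cells, 1,000/well, exposed 2 h at 37 C to titrations up to 46 uM final.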

Assay [7] concerns the target Mitogen-activated protein kinase 10 (Mus musculus) (UniProt Q61831). The assay can be described thus: JNK3 AlphaScreen Assay (AID 530).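 Also: kinase came from lysate of stimulated human HepG2 cells; signal reports phosphorylation of biotinylated GST-cJun 1-79 at Ser73 with 10 µM ATP; % is scaled to controls: 0 for no effect and ±100 for the full control effect.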 Put shortly: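 Room-temperature AlphaScreen kinase assay; pre-activated HepG2 lysate as JNK3 source, biotin-GST-cJun(1-79) substrate, 10 uM ATP, compound 15 min preincubation.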
Assay [8] addresses 3',5'-cyclic-AMP phosphodiesterase 4B (Homo sapiens) (UniProt Q07343). Description: qHTS Assay for Inhibitors of PDE-IV (AID 607; active = well fitted activation curve with a large enough effect in the main read-out, with a control signal flat, not every such curve was filed as active; also: % of control where 0% means no effect). Put shortly:
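The readout is membrane depolarisation from a cAMP-sensing CNG channel, detected with a potential dye at ex 535/em 590. Cells were HEK293-derived (endogenous PDE-IV) at 1000 cells/well, titrated up to 22.9 uM final.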

For assay [9], the target named is Guanine nucleotide-binding protein G(i) subunit alpha-1 (Homo sapiens) (UniProt P63096). Description: qHTS Assay for Inhibitors of RGS12 GoLoco Motif Activity (Green Fluorophore) (AID 879; active = well fitted curve in the direction sought with a large enough effect; an effect the other way counts as inactive or inconclusive;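 also: 0% = labeled peptide with Gαi1 and full inhibition = labeled peptide alone without protein; negative values mean loss of peptide binding seen as reduced polarization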). Put shortly: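 Fluorescence polarization assay: 50 nM Gαi1 with 10 nM FITC-labeled RGS12 GoLoco peptide in 10 mM Tris pH 7.5, 150 mM NaCl, 0.1 mM GDP, 0.05% NP40, 10 min at room temperature with compound.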
(qHTS replaces the single test concentration by a dilution series.)

The nature of assay [10]: qHTS Assay for Identification of Small Molecule Agonists for Thrombopoietin (TPO) Signaling Pathway (AID 917; active = well fitted curve in the direction sought with a large enough effect; an effect the other way counts as inactive or inconclusive; also: % is scaled to controls: 0 for no effect and ±100 for the full control effect). The procedure, abridged: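 Murine Ba/F3 cells expressing human TPO receptor and GPIIb-promoter luciferase, IL-3-starved overnight, given compound plus TPO at 26 pM (EC50). After 24 h at 37 C, 5% CO2, luminescence read.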
The target of assay [11] is Muscarinic acetylcholine receptor M1 (Rattus norvegicus) (UniProt P08482). The assay can be described thus: qHTS Assay for Antagonists of Acetylcholine Muscarinic M1 Receptor: Kinetic Measurement of Intracellular Calcium Response (AID 943; active = well fitted curve in the direction sought with a large enough effect; an effect the other way counts as inactive or inconclusive;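 also: Fluo-4 calcium signal as peak divided by basal fluorescence over 4 min; nearly all actives have a fitted effect of over 75% in size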). The procedure, abridged:
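Intracellular calcium flux, recorded with Fluo-4 in a kinetic plate reader, served as signal; the response to carbachol at EC80 (100 nM final) was taken as maximal over minimal fluorescence after a 10 min compound pre-incubation in rat M1-CHO cells.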

For assay [12] the target is unchanged. The assay can be described thus: qHTS Assay for Antagonists of Acetylcholine Muscarinic M1 Receptor: Measurement of IP-One Response (AID 944; active = well fitted curve in the direction sought with a large enough effect; an effect the other way counts as inactive or inconclusive; also: nearly all actives have a fitted effect of over 75% in size). Put shortly: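 Steps: plate transfected CHO-M1 cells overnight; add test compound, 10 min; add carbachol (200 nM, EC80) in stimulation buffer with LiCl; incubate 30 min; add labelled IP1 tracer and anti-IP1 antibody in lysis buffer; read HTRF after 10 min.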

The target of assay [13] is Pyruvate kinase (Leishmania mexicana) (UniProt Q27686). The assay can be described thus: qHTS Validation Assay for Inhibitors of Leishmania Mexicana Pyruvate Kinase (AID 945; active = well fitted curve in the direction sought with a large enough effect; an effect the other way counts as inactive or inconclusive;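 also: 0% = DMSO only neutral control wells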). Put shortly:
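Compounds are tested as eight-point concentration series. Reactions contain 0.2 nM LmPYK E451W, 0.5 mM PEP, 0.1 mM ADP, 7 mM MgCl2 and 50 mM KCl at pH 7.2, run 1 h at room temperature, then read by PKLight luminescence.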

Assay [14] has as its target Pyruvate kinase PKM (Homo sapiens) (UniProt P14618). The assay can be described thus: qHTS Assay for Activators of Human Muscle Pyruvate Kinase (AID 954; active = well fitted curve in the direction sought with a large enough effect, not every such curve was filed as active;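 also: 0% = uninhibited enzyme and -100% = no enzyme or full thiadiazolimine inhibition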). The procedure, abridged: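 Reaction: 0.1 nM purified PKM2 with 0.5 mM phosphoenolpyruvate and 0.1 mM ADP, room temperature, 1 h. Readout: luciferase-based ATP luminescence after stop reagent. Activators judged against a 0.3 nM enzyme column.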

Assay [15] addresses Alpha-galactosidase A (Homo sapiens) (UniProt P06280). The assay can be described thus: Counterscreen for Glucocerebrosidase Inhibitors: qHTS Assay for Human alpha-Galactosidase at pH 4.5 (AID 992; active = well fitted curve in the direction sought with a large enough effect; an effect the other way counts as inactive or inconclusive; also: 0% is about no effect). The procedure, abridged:
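Concentration-response curves (0.7 nM to 77 uM final) were modeled with the Hill equation to give AC50. Reactions: 2 nM enzyme, 80 uM fluorogenic alpha-galactoside, pH 4.5 citric acid buffer, 20 min, room temperature.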

Assay [16] deals with alpha-glucosidase (Oryza sativa, rice) (UniProt Q653V4). The assay can be described thus: Counterscreen for Glucocerebrosidase Inhibitors: qHTS Assay for Rice alpha-Glucosidase at pH 5.0 (AID 997; active = well fitted curve in the direction sought with a large enough effect; an effect the other way counts as inactive or inconclusive;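 also: 0% = full activity with enzyme and -100% = basal without enzyme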). Put shortly: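 Rice alpha-glucosidase (4 nM final) with 400 uM 4-methylumbelliferyl-alpha-D-glucopyranoside in citrate buffer pH 5.0, 20 min at room temperature, stopped at pH 10; fluorescence 365/440 nm, compounds 0.7 nM–77 uM, AC50 from Hill fits.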

Sequence of Glucocorticoid receptor (Homo sapiens) (P04150 whole entry, looked up, the tested form may be a part): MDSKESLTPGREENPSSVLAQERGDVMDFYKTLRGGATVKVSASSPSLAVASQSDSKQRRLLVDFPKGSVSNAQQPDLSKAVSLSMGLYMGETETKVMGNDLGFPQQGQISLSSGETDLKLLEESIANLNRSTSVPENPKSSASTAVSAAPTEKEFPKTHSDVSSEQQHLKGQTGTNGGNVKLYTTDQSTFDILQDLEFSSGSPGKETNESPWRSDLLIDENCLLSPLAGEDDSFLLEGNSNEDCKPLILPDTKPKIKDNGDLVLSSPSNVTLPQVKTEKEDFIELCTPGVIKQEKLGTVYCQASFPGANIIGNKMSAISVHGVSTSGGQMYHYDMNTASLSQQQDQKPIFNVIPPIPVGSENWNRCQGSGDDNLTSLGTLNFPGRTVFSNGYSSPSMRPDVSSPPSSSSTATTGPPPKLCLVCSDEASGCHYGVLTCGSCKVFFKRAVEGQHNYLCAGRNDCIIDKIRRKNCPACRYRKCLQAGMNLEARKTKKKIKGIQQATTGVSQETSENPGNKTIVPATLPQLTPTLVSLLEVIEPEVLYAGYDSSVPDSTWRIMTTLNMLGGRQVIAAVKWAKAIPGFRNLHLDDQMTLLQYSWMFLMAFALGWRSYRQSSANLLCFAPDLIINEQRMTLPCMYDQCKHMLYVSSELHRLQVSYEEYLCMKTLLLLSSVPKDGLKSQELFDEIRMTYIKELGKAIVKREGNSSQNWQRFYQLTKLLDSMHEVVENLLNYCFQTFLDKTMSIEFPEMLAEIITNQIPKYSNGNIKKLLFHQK
Sequence of 3',5'-cyclic-AMP phosphodiesterase 4B (Homo sapiens) (Q07343 whole entry, looked up): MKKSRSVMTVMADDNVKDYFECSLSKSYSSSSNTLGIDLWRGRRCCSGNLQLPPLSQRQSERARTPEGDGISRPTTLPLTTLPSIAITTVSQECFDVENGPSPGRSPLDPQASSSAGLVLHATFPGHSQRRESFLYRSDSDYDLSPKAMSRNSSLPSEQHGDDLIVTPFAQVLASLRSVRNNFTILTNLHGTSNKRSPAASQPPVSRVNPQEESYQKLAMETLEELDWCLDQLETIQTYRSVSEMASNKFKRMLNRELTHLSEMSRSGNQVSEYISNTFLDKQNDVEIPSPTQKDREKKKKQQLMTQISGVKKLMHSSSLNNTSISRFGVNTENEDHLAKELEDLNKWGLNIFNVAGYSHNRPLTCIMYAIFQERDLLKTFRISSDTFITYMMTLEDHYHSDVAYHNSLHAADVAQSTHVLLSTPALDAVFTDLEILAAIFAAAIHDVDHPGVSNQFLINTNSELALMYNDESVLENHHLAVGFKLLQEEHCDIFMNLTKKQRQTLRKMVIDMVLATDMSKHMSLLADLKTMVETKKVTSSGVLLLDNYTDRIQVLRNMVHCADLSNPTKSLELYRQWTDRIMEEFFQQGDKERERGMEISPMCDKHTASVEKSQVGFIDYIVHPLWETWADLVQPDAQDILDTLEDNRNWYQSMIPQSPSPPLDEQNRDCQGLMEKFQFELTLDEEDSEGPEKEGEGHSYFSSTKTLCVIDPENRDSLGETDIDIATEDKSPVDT
Sequence of Muscarinic acetylcholine receptor M1 (Rattus norvegicus) (P08482 whole entry, looked up): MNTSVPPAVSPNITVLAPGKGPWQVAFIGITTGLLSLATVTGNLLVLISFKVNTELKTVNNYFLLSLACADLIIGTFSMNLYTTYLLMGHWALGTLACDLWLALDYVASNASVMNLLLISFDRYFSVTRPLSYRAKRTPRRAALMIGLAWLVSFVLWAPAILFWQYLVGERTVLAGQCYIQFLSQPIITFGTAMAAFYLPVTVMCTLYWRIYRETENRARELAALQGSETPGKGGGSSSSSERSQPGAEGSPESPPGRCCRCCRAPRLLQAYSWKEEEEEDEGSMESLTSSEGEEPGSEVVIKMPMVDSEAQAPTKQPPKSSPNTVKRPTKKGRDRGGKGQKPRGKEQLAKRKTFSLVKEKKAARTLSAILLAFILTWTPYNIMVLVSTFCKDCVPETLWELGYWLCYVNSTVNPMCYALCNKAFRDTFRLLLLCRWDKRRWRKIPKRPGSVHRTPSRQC
Sequence of Alpha-galactosidase A (Homo sapiens) (P06280 whole entry, looked up): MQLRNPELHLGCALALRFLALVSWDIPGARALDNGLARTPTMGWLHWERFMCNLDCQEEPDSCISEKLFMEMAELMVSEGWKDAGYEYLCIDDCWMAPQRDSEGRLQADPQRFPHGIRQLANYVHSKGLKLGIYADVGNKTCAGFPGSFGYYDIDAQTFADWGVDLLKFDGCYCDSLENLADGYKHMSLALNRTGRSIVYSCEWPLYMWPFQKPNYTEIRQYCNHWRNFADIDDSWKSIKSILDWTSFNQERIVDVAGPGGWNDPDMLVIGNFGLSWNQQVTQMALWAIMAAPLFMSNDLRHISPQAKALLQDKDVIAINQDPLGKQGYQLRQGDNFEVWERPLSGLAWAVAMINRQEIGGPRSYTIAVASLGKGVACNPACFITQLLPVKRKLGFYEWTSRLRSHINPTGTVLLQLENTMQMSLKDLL
Sequence of Pyruvate kinase (Leishmania mexicana) (Q27686 2-499 E452W): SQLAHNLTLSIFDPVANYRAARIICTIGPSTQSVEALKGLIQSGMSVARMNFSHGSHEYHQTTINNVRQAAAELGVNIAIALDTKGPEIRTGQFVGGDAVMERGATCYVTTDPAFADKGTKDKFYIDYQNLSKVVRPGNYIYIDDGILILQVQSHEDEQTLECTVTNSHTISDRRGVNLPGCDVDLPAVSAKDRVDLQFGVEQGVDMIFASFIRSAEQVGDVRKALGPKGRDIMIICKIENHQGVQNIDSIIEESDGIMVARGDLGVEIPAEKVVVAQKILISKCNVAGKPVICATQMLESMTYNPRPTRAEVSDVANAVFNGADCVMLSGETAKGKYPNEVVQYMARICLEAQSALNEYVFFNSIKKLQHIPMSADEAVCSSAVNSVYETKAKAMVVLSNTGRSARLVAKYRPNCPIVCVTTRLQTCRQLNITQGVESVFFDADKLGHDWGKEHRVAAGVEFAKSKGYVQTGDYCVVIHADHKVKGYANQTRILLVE
Sequence of Pyruvate kinase PKM (Homo sapiens) (P14618 whole entry, looked up): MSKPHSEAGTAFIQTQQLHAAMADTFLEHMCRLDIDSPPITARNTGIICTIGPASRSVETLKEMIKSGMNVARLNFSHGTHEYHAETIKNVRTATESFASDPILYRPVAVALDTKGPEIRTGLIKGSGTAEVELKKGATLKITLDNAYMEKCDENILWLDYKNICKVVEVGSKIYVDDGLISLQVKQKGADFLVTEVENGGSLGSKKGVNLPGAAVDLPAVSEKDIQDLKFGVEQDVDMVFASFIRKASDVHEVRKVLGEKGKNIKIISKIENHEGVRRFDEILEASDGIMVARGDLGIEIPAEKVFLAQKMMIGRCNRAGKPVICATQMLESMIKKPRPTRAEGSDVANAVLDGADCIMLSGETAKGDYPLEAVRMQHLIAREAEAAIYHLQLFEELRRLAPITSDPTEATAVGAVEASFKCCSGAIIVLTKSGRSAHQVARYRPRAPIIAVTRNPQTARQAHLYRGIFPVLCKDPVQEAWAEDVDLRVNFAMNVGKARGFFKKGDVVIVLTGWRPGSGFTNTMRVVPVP
Sequence of Guanine nucleotide-binding protein G(i) subunit alpha-1 (Homo sapiens) (P63096 whole entry, looked up): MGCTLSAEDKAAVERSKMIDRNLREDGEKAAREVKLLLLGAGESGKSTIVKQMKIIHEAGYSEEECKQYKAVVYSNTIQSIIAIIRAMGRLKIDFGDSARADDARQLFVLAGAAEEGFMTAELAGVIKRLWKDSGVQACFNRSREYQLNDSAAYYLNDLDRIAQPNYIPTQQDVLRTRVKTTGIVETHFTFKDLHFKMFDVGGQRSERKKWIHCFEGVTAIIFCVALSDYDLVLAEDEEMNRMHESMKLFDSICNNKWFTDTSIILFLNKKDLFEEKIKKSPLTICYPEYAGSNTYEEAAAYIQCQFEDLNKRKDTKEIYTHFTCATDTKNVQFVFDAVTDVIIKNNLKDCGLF

On to `CSc1nc2sc3c(c2c(=O)n1C1CCCCC1)CCN(C)C3`, for which the activity change, negative = inhibition in assay [1] is -0.967%; in assay [2] it was -81.1% (active). For the same compound, the Potency in assay [3] is more than 20.6 µM.

With `COc1ccc(N(CN2C(=O)C3C4C=CC(C4)C3C2=O)C(=O)c2ccco2)cc1` (configuration not stated), the results for the activity change, negative = inhibition in [1] and in [2] were -8.5% and 12.6%, respectively. Also, the Potency in [3] is more than 20.6 µM.

For the compound `CCC(=O)Nc1nc(C)c(Oc2ccccc2)c(=O)[nH]1`, the activity change, negative = inhibition in [1] is 6.64%; in [2] it was 9.01%. Moreover, in assay [3], the Potency was more than 20.6 µM.

As for `N#Cc1c(N)nc(SCC(=O)NCc2ccc3c(c2)OCO3)c(C#N)c1-c1cccs1`, the results for the activity change, negative = inhibition in [1] and in assay [2] were -27.2% and -13.6%, respectively. Moreover, in assay [3], the Potency was more than 20.6 µM.

On to `COc1cc(OC)cc(C(=O)N2CCC(N3CCCCCC3)CC2)c1`, for which, in assay [1], the activity change, negative = inhibition was -0.714%. The activity, negative = inhibition in assay [4] is 0.747%. In assay [3], the Potency is more than 20.6 µM.

Consider `CC1(C)Cc2c(C#N)c(NCC3CCCO3)nc(-c3ccco3)c2CO1` (configuration not stated), for which the activity change, negative = inhibition was -9.98% in assay [1] and 5.63% in assay [2]. Moreover, the Potency in [3] is more than 20.6 µM. Moreover, in [5], the activation was 25.9%.

As to `CCOc1cccc(-c2nnc3sc(-c4cc(OC)c(OC)c(OC)c4)nn23)c1`, the activity change, negative = inhibition in assay [1] is 3.58%. Further, in [4], the activity, negative = inhibition is -10.4%. The Potency in assay [3] was more than 20.6 µM.

On to `CC1(C)Cc2nc(NCCN3CCOCC3)c(C#N)cc2CO1`, for which the activity change, negative = inhibition in assay [1] was 7.57%; in assay [2], 7.63%. Moreover, the Potency in [3] is more than 20.6 µM. Also, in assay [5], the activation is 3.3%.

Turning to `COc1cccc(-c2nc(N3CC(C)CC(C)C3)c3ccccc3n2)c1O` (configuration not stated), in assay [1], the activity change, negative = inhibition is 13.7%. Moreover, in assay [4], the activity, negative = inhibition is 8.47%. Further, the Potency in assay [3] is more than 20.6 µM.

On to `COc1cccc(CNc2ncc(Br)cc2Br)c1O`, for which the activity change, negative = inhibition in [1] was -6.72%. The activity, negative = inhibition in assay [4] is -21.8%. The Potency in assay [3] is more than 20.6 µM.

`C=CCNc1nnc(SC2CC(=O)N(c3ccc(OC)cc3)C2=O)s1` (configuration not stated): the activity change, negative = inhibition in assay [1] was -11.6%. For the same compound, the activity, negative = inhibition in [4] is -1.82%. For the same compound, in assay [3], the Potency is more than 20.6 µM.

With `CCCCc1nc(NCC2CCCO2)c(C#N)c2c1COC(C)(C)C2` (configuration not stated), the activity change, negative = inhibition in assay [1] is -26.3%. Also, the activity, negative = inhibition in [4] was 1.02%. Further, the Potency in assay [3] is more than 20.6 µM.

On to `CCC1CCCCN1c1nc(-c2ccncc2)nc2ccccc12` (configuration not stated), for which the activity change, negative = inhibition in [1] was -20.7%. Moreover, the activity, negative = inhibition in assay [4] is -2.48%. For the same compound, the Potency in [3] is more than 20.6 µM.

As to `CCOC(=O)C(O)(C1C(=O)CC(C)(C)CC1=O)C(F)(F)F` (configuration not stated), the activity change, negative = inhibition is 10.7% in assay [1] and 7.75% in assay [2]. For the same compound, in assay [5], the Potency is 10 µM (active).

In the case of `COc1ccc2c(c1OC)C(=O)N1c3ccccc3C(=O)N(c3ccc(F)cc3)C21` (configuration not stated), the activity change, negative = inhibition in assay [1] is -3.68%. Moreover, in assay [4], the activity, negative = inhibition was -12.3%. Moreover, the Potency in assay [3] is more than 20.6 µM.

For the compound `Cc1cc(C)n(C2CCCCC2OC(=O)c2ccccc2)n1` (configuration not stated), the activity change, negative = inhibition in [1] was 7.47%. Further, the activity, negative = inhibition in assay [4] was 3.83%. For the same compound, the Potency in assay [3] is more than 20.6 µM.

Consider `CCN(CC)CCCN1C(=O)C(=O)/C(=C(/O)c2ccc3c(c2)CC(C)O3)C1c1ccncc1` (configuration not stated), for which the activity change, negative = inhibition in [1] is 0.667%; in assay [2], 13.1%. The Potency in assay [3] is more than 20.6 µM.

Consider `CCCCCCCCCC(=O)N[C@@H](CN1CCOCC1)[C@@H](O)c1ccccc1`, for which the activity change, negative = inhibition was 5.88% [at 38 µM] in [1] and 1.34% [at 38 µM] in [2]. The Potency in assay [3] and in assay [6] was more than 46 µM throughout. The Potency result in [7], in [8], in assay [10], in [11], in assay [12] and in assay [13] was “inactive” in each case. Besides, the call in assay [9], in assay [14], in [15] and in assay [16] was inactive.

As to `O=C(NC1CCCCC1)[C@H](O)[C@@H](O)C(=O)NC1CCCCC1`, the activity change, negative = inhibition in assay [1] is 8.04%; in [2], 0.354%. Further, in [3], the Potency is more than 20.6 µM. Besides, the activation in assay [5] was 12.1%.

For the compound `CC1CN(C2CCN(C(=O)c3ccccc3Cl)CC2)CC(C)O1` (configuration not stated), the activity change, negative = inhibition in assay [1] is 6.4%. For the same compound, the activity, negative = inhibition in assay [4] was 1.52%. For the same compound, the Potency in [3] was more than 20.6 µM.

As for `Cn1c2c(c(=O)n(C)c1=O)C(NC(=O)C(C)(C)C)(C(F)(F)F)C(=O)N2` (configuration not stated), the activity change, negative = inhibition was -5.62% in assay [1] and -2.4% in assay [2]. Further, the Potency in assay [3] is more than 20.6 µM. In addition, the activation in assay [5] is 8.6%.

With `CCCOc1ccc(CSC(CC(=O)O)C(=O)O)cc1` (configuration not stated), the activity change, negative = inhibition in [1] was 4.79%; in [2], 13.3%. Further, the Potency in assay [3] is more than 20.6 µM.

With `O=C(CSc1ncnc2nc[nH]c12)c1ccccc1`, the activity change, negative = inhibition was -9.01% [at 7.69 µM] in [1], 11.7% [at 7.69 µM] in [2] and -0.309% [at 11.4 µM] in assay [7]. In addition, the Potency in assay [3] is more than 46 µM; in assay [6], more than 9.22 µM. In assay [8], the Potency result is “inactive”.

These data come from PubChem BioAssay (NCATS).
